# Measured values as given in PubChem BioAssay AID1347426 (Functional Genomics Laboratory (NCATS/FGL), 2020).
# Hit rate of the full screen: of about 31,000 sequences, about 1,400 (4.5%) were called active. This is one part of a sample in which actives are shown more often than they occur. Unmarked numbers belong to inactive results.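 How the source made its calls: active means median seed-adjusted z-score above 1 or below -1; inactive means the rest.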
# Test: Novel Modifiers of Survival Motor Neuron (SMN) Protein: Gene Identification via Genome-wide siRNA Screen;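 further: luminescence tracks full-length SMN protein made from the SMN2 reporter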
# Conditions: HEK293T SMN2-luciferase reporter, siRNA knockdown, 72 h; actives lie on both sides
# Outline: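 Luciferase signal, proportional to full-length SMN made from an SMN2 cDNA reporter in stable HEK293T cells, was read 72 h after siRNA reverse transfection. Values were expressed as MAD scores after non-targeting-control normalization and log10 conversion; seed analysis flagged off-targets.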
row,Sequence,median seed-adjusted z-score
1,GGCUAUGACGGGAAGGAGATT against PTPN7,-0.189
2,CGUAUACUAUUAUCACGUUTT against ATP6V0A1,0.103
3,CGACCGCACCUGGAAUGAATT against PLA2G4D,-0.233
4,CAUGGUCCAUUAUUCGUGATT against ATP6V1A,-0.0106
5,AGAUCGAGCCGGACAUGAUTT against NACC1,1.59 (active)
6,GCUGUAAACAGUCAUCAGATT against ZNF180,0
7,GCAGGUCAAAUUUCCAUAATT against ZNF175,-0.0194
8,CCACUGCAACUGUAAUUCUTT against PROCA1,-0.502
9,AAAGCACAGUGUUAAAUGATT against TAC1,0.0499
10,GGGACUAACAUGUACAACATT against PCDH24,0.345
11,CCAAGAGUGAUGCAGAGGATT against CABP4,0.146
12,GGACUGAUUGGACUCCCAUTT against TNFRSF11A,-0.0833
13,GGAUAGAUGUUUCUAUCAATT against SUZ12,-1.65 (active)
14,CAACGGCAGGAAAUUCUAATT against KLRA1,0.918
15,CCAGCAGCAUGGAAGUUGUTT against HSD3B7,-0.0819
16,CCCUAGAGUAUUACACGGATT against DGKD,0.35
17,GAACAGUCCCUGGUUCCCATT against ECSIT,-0.116
18,GCAGAUACAUUGAUCGCAUTT against PRPF8,-1.54 (active)
19,ACAAAAUUGCUACAUCAAATT against ECHDC1,0.554
20,CCAUCUCUACCGACGAAGATT against ARHGEF1,-0.0658
21,AUCCGAUGGUGGUUACUGATT against MCOLN1,-0.522
22,GAUCCUAUCUUACUAACCATT against IL7R,0
23,CCAUCGUCAUGGUUACCAATT against PTPRA,-0.438

row,Sequence,median seed-adjusted z-score
1,CGCUUACAAGGUCAACAUUTT against S1PR3,-0.0931
2,CAACUGCUAGCUGAACGAATT against ITIH2,0.262
3,GCUACGGCGUGGACAAGAATT against RELB,1.16 (active)
4,CUUUCAUCUCUAAAACUGATT against LHX3,0.622
5,CUUCCUGGGUGUAAUGUUATT against IGSF1,0.258
6,CUGUUUAAGCGAUGACAAATT against CFL2,-0.148
7,GGGACGAUAUUUUAUGCAUTT against AHRR,-0.636
8,AGGAGAAUGUGAUCCGAGATT against TXNDC14,-2.39 (active)
9,CAAUAUUCCGUACAUAGAATT against MRAS,0.032
10,UGCCCGUCAUUGUCUCCAATT against KCNA7,0.394
11,GCUUAUACAUUCCGAUGAATT against PTPRZ1,1.73 (active)
12,CAACUGUUCCUGUAUUGAATT against SLCO4C1,-0.116
13,GCUACAGUCUCUACCCUGATT against BARX1,1.63 (active)
14,GGAUCUGCUUUCGAACCUATT against MBOAT1,-1.22 (active)
15,GACCGUACGAGGCAAGUAATT against PAX1,-0.111
16,GCCUCCCACUACUUUGAAATT against IL2RB,0.333
17,GUAAGCAUUUUAAUUCCAATT against CLCA3,0.424
18,GCUGGUGACUGAGUUUUCATT against NOB1,-0.0844
19,GCAUCAUCGGUACCCAGUUTT against MPO,-0.223
20,GAUCAUUGCUGGGAAUCUATT against GPR52,-1.17 (active)
21,GGAUGGGAACAACCCUGCATT against HMGN4,-0.0471
22,GCAGCUACAGGUCAUCUCATT against DGAT2,0.195
23,CCCAAUAUGUGCGGAUUAATT against DSC3,0.18

row,Sequence,median seed-adjusted z-score
1,AAACAAUCCGAAAAUAUGATT against KLK13,0.452
2,CCAUGGAUUUUGUACUGCUTT against VPS35,-0.511
3,GACCUGAUGUGGAAGCAGATT against QDPR,-0.734
4,GGUUAGCUUAUGUUACAUATT against E2F3,-0.215
5,CCAUUAACCACAUACCAGATT against TLR7,0.189
6,GCAACAGCAUUGUCCGUGUTT against LRRN2,0.324
7,UCUUAGAUGUCAAGCUGAATT against RNF7,-1.18 (active)
8,GGACCAGAGAGACUUCAUUTT against ASTL,0.722
9,GGAUGUCAACUGUGCUUUUTT against MED24,-2.3 (active)
10,GGAGAAUGCAAUCCGCUUATT against SVIL,0.0852
11,CUUCCAUGCCUUUGACCUATT against CDCP2,0.0708
12,CUACCCAACCUGUAGCUAATT against UBE2J1,-1.2 (active)
13,GUACCCAAGUAACAACUGUTT against CXCL11,-0.135
14,CACUAGAAAUAACAAUGGATT against TMPRSS11D,-0.0643
15,GGAAAGAGUUCAGUCGGAATT against ZNF671,-0.0551
16,GCAUGUCUCUAAUAUUCCUTT against RBM9,0.895
17,CAACCUUAUUAUCAUUGAATT against SF3B3,-2.53 (active)
18,CGUCAGCUAUGUAAUGUUUTT against SLC22A7,-0.387
19,GCCCAACAAGUGCAUGUUUTT against GLIS1,0.838
20,GCUUGAAGAGUUUGGCUGGTT against DUSP15,0
21,AGGACGGUGCAGUACAGAATT against ZBTB46,0.0546
22,AGCUCGUACUGUUCCAAUATT against MMP19,0.43
23,CAGUGAAUAUGGAACCGGATT against CHD3,0.589
